# An excerpt weighted towards active compounds, which were near 21% of everything screened.
# Shiga toxin inh: A qHTS for Small Molecule Inhibitors of Shiga Toxin; Vero cells, Shiga toxin protein synthesis inhibition reporter; inhibition, % at 38.7 µM; hit rate 9.2% among 290,000; AID 2315, 2010; in the data active = inhibition mostly above about 28%, no sharp cut-off; inactive = mostly below about 43%; note: 0% is about no effect
# Cycloheximide cs: Cycloheximide Counterscreen for Small Molecule Inhibitors of Shiga Toxin | max response, % | AID 2314, 2010 | cell reporter, cycloheximide protein synthesis inhibition counterscreen | hit rate 12% among 300,000; in the data active = max response mostly above about 13%, no sharp cut-off; inactive = mostly below about 14%; note: read at 38.3 µM for the half of the compounds with a filed dose; 0% is about no effect
# Pf growth 96h: Primary qHTS for delayed death inhibitors of the malarial parasite plastid, 96 hour incubation | hit rate 6.9% among 320,000 | AID 504834, 2011 | P. falciparum luciferase reporter growth, 96 h | Potency, µM (highest dose often 28.7 µM), without a hit: top-dose activity change, negative = inhibition, hits mostly inhibitors; note: potency is the fitted concentration of half-maximal effect; % is set by controls: 0 for no effect and ±100 for the full control effect
#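 P. falciparum expressing integrated firefly luciferase grown in erythrocytes (2% hematocrit, 0.05% parasitemia final) with compounds for 96 hours at 37 C, 5% CO2. Growth inhibition read as loss of luminescence after adding luciferase detection reagent.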
# Pf growth 48h: Primary qHTS for delayed death inhibitors of the malarial parasite plastid, 48 hour incubation; P. falciparum luciferase growth in erythrocytes, 48 h; AID 504832, 2011; hit rate 5.9% among 310,000; Potency, µM (doses to about 28.7 µM), for the others: at the highest dose activity change, negative = inhibition, actives largely listed as inhibitors; note: potency is the fitted concentration of half-maximal effect; % is set by controls: 0 for no effect and ±100 for the full control effect
#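 A one-generation exposure of luciferase-tagged malaria parasites in RPMI 1640/Albumax erythrocyte culture, 37 C and 5% CO2. Inhibition is inferred from decreased luminescence after adding detection reagent.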
# The depositor's hits bear a star; ? = inconclusive; nt = not tested or not shown; [ ] = dose if it differs, or a comment. Unless noted, calls come from the whole dose curve; as a rule, active = well fitted inhibition curve with a large enough effect; inconclusive = small, poorly fitted or top-dose-only effect, or another doubt; inactive = no such curve, though single readings can be large or run the other way.
SMILES,Shiga toxin inh,Cycloheximide cs,Pf growth 96h,Pf growth 48h
COc1ccc(C(=O)NCCS(=O)(=O)N(C)Cc2ccccc2)cc1,nt,nt,1.6%,-11.2%
C=Cn1c(P(=S)(N2CCOCC2)N2CCOCC2)cc2c1CCCC2,-9.4,-5.1,21.2%,11.7µM*
CC(=O)C1=NN(c2ccccc2)C(c2ccc3c(c2)OCO3)N1c1ccc(N2CCOCC2)cc1 (stereo unspecified),-4.2,-3.0,?,14.7µM*
CC(C)CN(C(=O)c1cccc(S(=O)(=O)N2CCN(Cc3ccccc3)CC2)c1)C1CCS(=O)(=O)C1 (stereo unspecified),nt,nt,?,-10.1%
CCOC(=O)c1csc(-c2ccc([N+](=O)[O-])cc2)n1,89.6*,40.3*,28.4%,60.5%
Cc1ccc(NC(=O)CN2C(=O)S/C(=C/c3ccc(-c4cc(C(=O)O)ccc4C)o3)C2=O)cc1C,-7.3,-2.3,nt,2.2%
O=C(N/N=C/c1ccc(OCc2ccc(F)cc2)cc1)c1ccccc1,-9.4,-5.9,-4.7%,1.17µM*
CCCn1c(C)cc(C(=O)COC(=O)c2ccc[nH]c2=O)c1C,44.9*,28.7*,73.3%,86.1%
O=C(CCc1ccccc1)NCc1ccncc1,-4.7,-2.4,3.7µM*,9.6%
O=C(NCCc1ccc(Cl)cc1)C1COc2ccccc2O1 (stereo unspecified),-2.9,12.7*,-1.6%,2.4%
N#Cc1cccc(-c2csc(N3CCC(C(N)=O)CC3)n2)c1,nt,nt,2.5%,-6.5%
COc1ccc(S(=O)(=O)NCC2CCCN(Cc3ccccc3C)C2)cc1 (stereo unspecified),-5.5,-2.4,-1.1%,13.3%
COc1ccc(/C=N/NC(=O)Cc2n[nH]c(=O)[nH]c2=O)cc1,24.7,-3.0,36.1%,7.8%
O=C(Nc1ccncc1)C1c2ccccc2Oc2ccccc21,-6.7,-1.8,nt,5.86µM*
CN(C#N)c1nc(Cl)nc(Nc2cccc(Cl)c2)n1,-9.4,4.2,9.3%,0.4%
CCN1CCCC1CNC(=O)c1cc([N+](=O)[O-])c(N(C)C)cc1OC (stereo unspecified),4.6,-2.7,4.15µM*,2.6%
COc1ccc(CNC(=O)CN(Cc2ccccc2)C(=O)CCC(=O)Nc2ccccn2)cc1,-3.9,-7.0,22.2%,4.8%
O=C(c1ccco1)N1CCCC(c2nc3c(nnn3Cc3cccc(Cl)c3)c(=O)[nH]2)C1 (stereo unspecified),-8.3,-6.7,52.5%,?
Cc1cc(C)n(-c2nc3ccccc3c(=O)n2OCC(N)=O)n1,-12.8,10.2,-36.9%,-0.5%
O=C(O)C1CCN(Cc2cccnc2)CC1,9.5,-0.5,17.6%,11.7%
COC(=O)c1sc(SC)nc1N,33.6,10.8,13.7%,12.9%
Cc1ccc(-c2cc(C(=O)N/N=C/C(Br)=C/c3ccccc3)n[nH]2)o1,16.5,6.2,-6.4%,4.4%
O=C(CN1CCCCC1)Nc1nc(-c2ccc(F)c(F)c2)cs1,1.1,-3.2,-15.1%,?
CCOc1ccc(OCC)c(NC(=O)C2CCN(S(=O)(=O)c3ccc4c(c3)CC(C)N4C(C)=O)CC2)c1 (stereo unspecified),-7.3,-1.7,1.1%,?
O=C(COc1ccc(Cl)cc1Br)N1CCN(c2ccccc2)CC1,-7.1,-3.3,3.7µM*,-2.0%
SMILES,Shiga toxin inh,Cycloheximide cs,Pf growth 96h,Pf growth 48h
Cc1nonc1OCCNCc1c(C(=O)N2CCCCCCC2)nc2ccc(Cl)cn12,0.9,5.1,18.4%,3.7µM*
CCCCN(CC(O)COc1cccc(C)c1)CC(O)COc1cccc(C)c1 (stereo unspecified),-9.2,-7.5,1.85µM*,?
CN1N=C2c3ccccc3CCC2C1c1ccc(F)cc1 (stereo unspecified),86.5*,75.8*,1.65µM*,1.31µM*
O=C(N/N=C/c1ccc2ncccc2c1)c1ccco1,-1.8,9.1,233.6%,131.8%
CCCCS(=O)(=O)N1CCCC(C(=O)Nc2ccc3c(c2)CCC3)C1 (stereo unspecified),-3.0,-2.3,-26.2%,17.0%
COCCNC(=S)N1CCC(C(=O)c2ccc(C)cc2)CC1,14.3,8.4,325.0%,-5.5%
Fc1cc(Br)ccc1NC(=S)Nc1ccccc1,65.1*,50.3*,?,67.3%
COc1ccccc1/C=C/C=N/n1c(-c2ccncc2)n[nH]c1=S,-3.4,-2.3,7.38µM*,-1.8%
CCOc1ccc(CN(C)CC(=O)NCc2ccc(F)cc2)cc1,-11.2,4.0,12.0%,-1.5%
CCC(=O)OC1(C(=O)CCl)[C@@H](C)C[C@H]2[C@@H]3CCC4=CC(=O)C=C[C@]4(C)[C@@]3(F)[C@@H](O)C[C@@]21C (stereo partly specified),nt,nt,5.22µM*,2.33µM*
Cc1cccc(N2CCN(C(=O)CNC(=O)c3ccccc3)CC2)c1C,63.0*,33.0*,-25.5%,-24.9%
Cc1cccc(C)c1NC(=O)CN(C)C(=O)CC1CC2CCC1C2 (stereo unspecified),nt,nt,-9.9%,6.4%
Cc1ccc(C(=O)NCCN2CCOCC2)c(Cl)c1,28.0*,12.8*,38.7%,42.3%
O=C(CCCOc1ccc(Cl)cc1)N1CCOCC1,30.4*,10.5,260.2%,24.0%
Cc1ccc2oc(=O)cc(CN3CCN(C/C=C/c4ccccc4)CC3)c2c1,-5.1,-0.8,8.28µM*,?
Oc1ccc(-c2[nH]ncc2-c2ccc(Cl)cc2)c(O)c1,16.3,2.1,-2.8%,?
CCN(CC)CCCCN1c2ccccc2Oc2ccc(Cl)cc21,-13.0,-10.9,nt,nt
Cc1[nH]c(N=Nc2ccccc2)nc1N=Nc1ccccc1,70.8*,13.8,9.28µM*,3.7µM*
CCOC(=O)C1CCN(C(=O)/C=C/c2ccc(OC)cc2)CC1,71.3*,42.5*,154.5%,nt
COc1ccc(C2CC(c3ccc(C)cc3)=NN2C(=O)CCC(=O)O)cc1OC (stereo unspecified),-4.1,-1.3,?,-1.3%
C=CCc1ccc(OCCn2nnc3ccccc32)c(OC)c1,52.8*,50.0*,?,27.5%
CCN1CCN(S(=O)(=O)c2cc(OCC(=O)NC3CCCCC3)c(C)cc2Cl)CC1,-1.3,-2.1,2.4%,2.08µM*
c1ccc(-c2nc(-n3nc4ccccc4n3)nc3ccccc23)cc1,-7.1,-1.0,23.4%,13.0%
CCNC(=S)N/N=C(\C)c1ccc2c(c1)OCCO2,48.8*,-2.6,28.6%,29.9%
CCOC(=O)C(NC(=O)c1ccc(OC)cc1)(N1CCCC1=O)C(F)(F)F (stereo unspecified),2.2,-3.0,-24.6%,-17.0%
CCOc1ccc(S(=O)(=O)Nc2cccc(C(=O)N(C)CC(=O)Nc3cccc(OC)c3)c2)cc1,nt,nt,8.9%,-12.3%
COC(=O)CCc1ccc(O)cc1,-4.9,-2.3,31.6%,22.8%
CC1C(C#N)=C(N)OC2=C1C(=O)CC(C)(C)C2 (stereo unspecified),21.3,0.8,13.1µM*,nt
CC(C)C[C@@]12C(=O)N(c3cccc(Br)c3)C(=O)N1[C@H](c1ccc(Cl)cc1)[C@@H]1C(=O)N(C3CCCCC3)C(=O)[C@@H]12,nt,nt,?,2.62µM*

# From PubChem BioAssay
